According to the supplement of paper PMC10515830:
Structures can show the parent of a compound that is named as a salt.

What was measured:
Details in all cases: 10 µM; exposure time 6 h
[1] = system: Danio rerio larvae (5 dpf); assay: difference in excitability vs DMSO (percentage points); higher = more excitable than DMSO
Method in brief: (§1)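 Library compounds were tested at 10 µM final in 100 µL egg water on wild-type 5 dpf zebrafish larvae in 96-well plates for 6 h, with 48 larvae per compound. After 3 h, plates at 28.5 ℃ were imaged every 6 s during a 3-h run of moving lines and 100 ms, 400Hz tones. Behaviours were quantified by Z-LaP Tracker and reported as the compound mean less the vehicle control mean, in percentage points.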

[2] = system: Danio rerio larvae (5 dpf); assay: difference in startle response vs DMSO (percentage points); higher = stronger startle than DMSO
Method in brief: as §1

[3] = system: Danio rerio larvae (5 dpf); assay: difference in activity during first hour vs DMSO (percentage points); higher = more activity than DMSO
Method in brief: as §1

[4] = system: Danio rerio larvae (5 dpf); assay: difference in habituation to acoustic stimuli vs DMSO (percentage points); higher = more habituation than DMSO
Method in brief: as §1

[5] = system: Danio rerio larvae (5 dpf); assay: difference in combined optomotor response to red, green and blue moving lines vs DMSO (percentage points); higher = stronger optomotor response than DMSO
Method in brief: as §1

Row | Structure (SMILES) | difference in excitability [1] | difference in startle response [2] | difference in activity during first hour [3] | difference in habituation to acoustic stimuli [4] | difference [5]
1 | Clc1ccc(C(c2ccccc2Cl)C(Cl)Cl)cc1 (stereo not given) [Mitotane] | 5.19 | -9.33 | 60.8 | -11.8 | -15.4
2 | C[N+](C)(C)C[C@H](O)CC(=O)[O-] [L-Carnitine] | -2.51 | -2.46 | 8.51 | 4 | 3.58
3 | CN(C)CCOC(C)(c1ccccc1)c1ccccn1 (stereo not given) [Doxylamine (succinate)] | 0.347 | -2.91 | 6.73 | 5.01 | 9.42
4 | CS(=O)(=O)CCNCc1ccc(-c2ccc3ncnc(Nc4ccc(OCc5cccc(F)c5)c(Cl)c4)c3c2)o1 [Lapatinib] | -0.459 | 0.335 | -8.64 | -0.929 | 1.37
5 | Cl.N=C(N)NCCC[C@H](N)C(=O)O [L-Arginine (hydrochloride)] | 4.03 | -4.09 | 10.1 | 2.29 | 0.624
6 | C[C@]12C=CC(=O)C=C1CC[C@@H]1[C@@H]2C(=O)C[C@@]2(C)[C@H]1CC[C@]2(O)C(=O)CO [Prednisone] | 14.1 | 2.97 | -14.4 | 6.62 | -4.57
7 | CN(Cc1ccc(C(C)(C)C)cc1)Cc1cccc2ccccc12 [Butenafine (hydrochloride)] | 2.06 | 2.01 | -10.7 | 0.859 | -2.95
8 | CC(C)n1c(/C=C/C(O)CC(O)CC(=O)O)c(-c2ccc(F)cc2)c2ccccc21 (stereo not given) [Fluvastatin (sodium salt hydrate)] | 11.5 | -2.51 | 4.55 | -1.22 | 3.05
9 | OC[C@@H](O)[C@@H](O)[C@H](O)[C@H](O)CO [D-Mannitol] | 1.16 | -0.914 | 5.26 | 3.53 | 4.85
10 | Brc1c(NC2=NCCN2)ccc2nccnc12 [Brimonidine (tartrate)] | -0.928 | -0.293 | -14.2 | 3.89 | 10.9
11 | CN(C)C/C=C/C(=O)Nc1cc2c(Nc3ccc(F)c(Cl)c3)ncnc2cc1O[C@H]1CCOC1 [Afatinib (maleate)] | 20.1 | -1.05 | -11.3 | 5.63 | 8.09
12 | N#Cc1ccc(C(c2ccc(C#N)cc2)n2cncn2)cc1 [Letrozole] | 4.92 | -5.86 | -6.93 | -3.28 | 0.376
13 | CN(C)CCc1c[nH]c2ccc(Cn3cncn3)cc12 [Rizatriptan (benzoate salt)] | 9.6 | -1.93 | 6.28 | 2.81 | 7.91
14 | CC(=O)CC(c1ccccc1)c1c(O)c2ccccc2oc1=O (racemic) [(±)-Warfarin] | 7.35 | -1.45 | -0.141 | -3.9 | -1.34
15 | COCCCOc1ccnc(C[S+]([O-])c2nc3ccccc3[nH]2)c1C (stereo not given) [Rabeprazole (sodium salt)] | 2.22 | -0.57 | 7.69 | -4.65 | 15.4
16 | Cc1cc(C)cc(OCC2CNC(=O)O2)c1 (stereo not given) [Metaxalone] | 8.24 | -0.153 | 0.609 | 5.03 | 10.1
17 | COc1ccc2cc(C(C)C(=O)O)ccc2c1 (single isomer, unassigned; (+)) [(+)-Naproxen] | 3.24 | 2.79 | -2.88 | 2.25 | -3.32
18 | Cc1onc(-c2c(Cl)cccc2Cl)c1C(=O)N[C@@H]1C(=O)N2[C@@H]1SC(C)(C)[C@@H]2C(=O)O [Dicloxacillin (sodium salt hydrate)] | 9.09 | -2.02 | 8.63 | -4 | 0.484
19 | CCCCC[C@H](O)/C=C/[C@H]1[C@H](O)CC(=O)[C@@H]1CCCCCCC(=O)O [Prostaglandin E1] | 15.5 | -3.01 | -8.7 | -1.03 | 0.226

Row | Structure (SMILES) | difference in excitability [1] | difference in startle response [2] | difference in activity during first hour [3] | difference in habituation to acoustic stimuli [4] | difference [5]
20 | CC(C[N+](C)(C)C)OC(N)=O (stereo not given) [Bethanechol (chloride)] | 1.05 | -0.356 | -9.77 | 0.388 | -6.5
21 | Cc1nccn1CC1CCc2c(c3ccccc3n2C)C1=O (stereo not given) [Ondansetron (hydrochloride hydrate)] | 12.1 | -1.85 | 6.77 | -3.59 | 4.66
22 | Clc1ccc(CCC(Cn2ccnc2)Sc2c(Cl)cccc2Cl)cc1 (stereo not given) [Butoconazole (nitrate)] | 9.05 | -10.1 | -20.7 | -10.8 | -16.7
23 | CCc1nc(N)nc(N)c1-c1ccc(Cl)cc1 [Pyrimethamine] | 12.2 | 1.26 | 9.34 | -3.84 | 5.09
24 | C=C1[C@H](CO)[C@@H](O)C[C@@H]1n1cnc2c(=O)[nH]c(N)nc21 [Entecavir (hydrate)] | -1.86 | 2.04 | -1.96 | 5.32 | 0.96
25 | O=C(O)c1cn(C2CC2)c2cc(N3CCNCC3)c(F)cc2c1=O [Ciprofloxacin (hydrochloride)] | 5.21 | -3.39 | 16.5 | 2.26 | 2.77
26 | CNCC[C@H](Oc1cccc2ccccc12)c1cccs1 [(S)-Duloxetine (hydrochloride)] | 4.76 | -1.86 | -21 | -3.34 | -11.3
27 | CCC[C@H](N[C@@H](C)C(=O)N1[C@H](C(=O)O)C[C@@H]2CCCC[C@@H]21)C(=O)OCC [Perindopril] | 1.68 | 3.45 | 15 | -4.9 | 1.2
28 | CC1=C(C/C=C(\C)CCC[C@H](C)CCC[C@H](C)CCCC(C)C)C(=O)c2ccccc2C1=O [Vitamin K1] | -4.97 | 1.27 | 12.1 | -1.08 | 6.58
29 | CC1(C)O[C@@H]2C[C@H]3[C@@H]4C[C@H](F)C5=CC(=O)CC[C@]5(C)[C@H]4[C@@H](O)C[C@]3(C)[C@]2(C(=O)CO)O1 [Flurandrenolide] | 7.97 | 0.156 | 1.93 | 0.924 | 5.73
30 | CC(=O)O[C@H]1CC[C@@]2(C)C(=CC[C@@H]3[C@@H]2CC[C@]2(C)C(c4cccnc4)=CC[C@@H]32)C1 [Abiraterone Acetate] | 9.1 | -1.78 | -2.76 | -1.15 | 2.44
31 | COC(=O)Nc1nc2cc(C(=O)c3ccccc3)ccc2[nH]1 [Mebendazole] | 9.6 | -4.07 | 8.64 | 0.057 | 4.46
32 | CC(C)NCC(O)c1ccc(O)c(O)c1 (stereo not given) [Isoproterenol (hydrochloride)] | -11.9 | -6.4 | 45.9 | 1.72 | 6.58
33 | NS(=O)(=O)c1cc(C2(O)NC(=O)c3ccccc32)ccc1Cl (stereo not given) [Chlorthalidone] | -10 | 0.0654 | 5.83 | 3.4 | -3.83
34 | CN1CCN(CCCN2c3ccccc3Sc3ccc(C(F)(F)F)cc32)CC1 [Trifluoperazine (hydrochloride)] | 11.8 | -1.73 | 23.8 | -10.9 | -0.14
35 | CNCCC(Oc1ccc(C(F)(F)F)cc1)c1ccccc1 (stereo not given) [Fluoxetine (hydrochloride)] | 2.79 | -8.12 | -19.3 | -5.89 | -6.12
36 | O=C1C(O)=C([C@H]2CC[C@H](c3ccc(Cl)cc3)CC2)C(=O)c2ccccc21 [Atovaquone] | -0.794 | -0.517 | -0.977 | -6.16 | -7.53
37 | Nc1nc(=O)c2c([nH]1)NC[C@H](CNc1ccc(C(=O)N[C@@H](CCC(=O)O)C(=O)O)cc1)N2C=O [L-Folinic Acid (calcium salt)] | -3.02 | -0.777 | -9.87 | -0.456 | -0.774
38 | C[C@H](Cc1cc2c(c(C(N)=O)c1)N(CCCO)CC2)NCCOc1ccccc1OCC(F)(F)F [Silodosin] | 15.3 | 3.54 | 3.31 | -5.47 | 4.97
